Test results taken from ChEMBL document CHEMBL3988442, “University of Dundee, Small-Polar-MMV Screening Library” (2021).

Experiments:
[1] = biological target: T1, Aspartate--tRNA(Asp/Asn) ligase (Mycobacterium tuberculosis (strain ATCC 25618 / H37Rv)) (UniProt P9WFW3); assay: Assay for Asp RNA synthetase-1 from Mycobacterium tuberculosis; type: functional; design: scale not given: direction of the effect not stated beside the values; conditions: 30 µM; further: in the data most compounds retested in dose-response had high values
T1 sequence (whole entry): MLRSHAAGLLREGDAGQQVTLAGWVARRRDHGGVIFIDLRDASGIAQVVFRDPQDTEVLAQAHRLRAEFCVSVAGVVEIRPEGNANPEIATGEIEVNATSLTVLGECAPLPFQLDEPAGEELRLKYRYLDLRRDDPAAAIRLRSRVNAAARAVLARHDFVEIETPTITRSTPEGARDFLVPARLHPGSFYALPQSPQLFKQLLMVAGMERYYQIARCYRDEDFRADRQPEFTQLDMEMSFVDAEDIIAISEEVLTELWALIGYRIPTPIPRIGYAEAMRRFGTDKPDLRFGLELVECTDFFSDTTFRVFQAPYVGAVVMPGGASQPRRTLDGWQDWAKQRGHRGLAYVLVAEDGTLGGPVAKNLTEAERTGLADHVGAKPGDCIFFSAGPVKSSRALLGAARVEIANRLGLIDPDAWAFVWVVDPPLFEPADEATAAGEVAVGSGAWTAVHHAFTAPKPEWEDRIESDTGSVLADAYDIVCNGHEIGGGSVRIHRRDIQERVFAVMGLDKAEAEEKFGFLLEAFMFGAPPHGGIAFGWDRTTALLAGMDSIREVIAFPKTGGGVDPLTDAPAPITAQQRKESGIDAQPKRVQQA

[2] = biological target: Shiga toxin 2 (Escherichia coli O157:H7) (UniProt P09385+P09386); assay: E. coli 0.157:H7 Shiga Toxin SOP - stx2 screening assay; type: functional; design: scale not given: direction of the effect not stated beside the values; conditions: 30 µM

SMILES: COc1cc(CNc2cnn(C)c2)cc2c1OCCO2
- Percent Effect [1]: -1.79%
- Percent Effect [2]: 7.95%

SMILES: CC(=O)Nc1nc(C(=O)NCc2ccc(N3CCCCCC3)nc2)cs1
- Percent Effect [1]: 6.56%
- Percent Effect [2]: -131%

SMILES: CCN(CC)Cc1cn2c(n1)CN(C(=O)c1cnccn1)CC2
- Percent Effect [1]: 0.29%
- Percent Effect [2]: 5.28%

SMILES: Cn1ccc(C(=O)NCc2cccc(CN3CCCC3)c2)cc1=O
- Percent Effect [1]: 1.53%
- Percent Effect [2]: -46.4%

SMILES: Cc1cc(C)c(CNC(=O)NCC2CCCN2C)c(=O)[nH]1 (centres undefined)
- Percent Effect [1]: -1.7%
- Percent Effect [2]: 26.6%

SMILES: CCOCCn1nc(C)cc1C(=O)N1CC[C@](C)(O)[C@H](C)C1
- Percent Effect [1]: -4.03%
- Percent Effect [2]: 4.67%

SMILES: Cc1cccc(C2(NC(=O)CCN3C(=O)CCC3=O)CCCC2)c1
- Percent Effect [1]: -6.14%
- Percent Effect [2]: 10.2%

SMILES: c1ccc(OCCCNCCn2cccn2)cc1
- Percent Effect [1]: -1.5%
- Percent Effect [2]: -44.6%

SMILES: COc1c(CNC2CCN(C(C)(C)C)CC2)c(C(C)C)nn1C
- Percent Effect [1]: -0.618%
- Percent Effect [2]: 30.9%

SMILES: O=C1CN(Cc2nnc(-c3ccccc3Br)o2)CCN1
- Percent Effect [1]: -4.51%
- Percent Effect [2]: -24.1%

SMILES: O=C(NCc1cccnc1)C1=NOC2(CCN(S(=O)(=O)C3CC3)C2)C1 (centres undefined)
- Percent Effect [1]: -3.41%
- Percent Effect [2]: -21.8%

SMILES: O=C(NCC(Cc1cccc(F)c1)N1CCCC1=O)c1ccccc1 (centres undefined)
- Percent Effect [1]: -2.27%
- Percent Effect [2]: -0.947%

SMILES: O=C(NC1CCS(=O)(=O)C1)c1sccc1-c1ccc(F)cc1 (centres undefined)
- Percent Effect [1]: -5.43%
- Percent Effect [2]: 3.12%

SMILES: COCC(=O)N1CCCn2c(CN3CCCCC3)nnc2C1
- Percent Effect [1]: 1.5%
- Percent Effect [2]: -19.1%

SMILES: Cn1cc(CCNC(=O)NC2CCS(=O)(=O)C2)cn1 (centres undefined)
- Percent Effect [1]: 2.01%
- Percent Effect [2]: -8.38%

SMILES: CN1[C@H](Cn2cccn2)C[C@@H]2CN(C(=O)Cc3cccs3)CC[C@@H]21
- Percent Effect [1]: 3.12%
- Percent Effect [2]: -12.8%

SMILES: CC(=O)N1CCC(c2cc(C(F)(F)F)n3ccnc3n2)CC1
- Percent Effect [1]: 6.9%
- Percent Effect [2]: -9.96%
